# Over roughly 81,000 sequences, “one-hybrid fitness for binding parS DNA” has its median near -0.17; the highest 2% begin near 0.51. What follows is part of a selection rich in the highest values, with near analogues and random picks from the rest.
# B1: Caulobacter ParB omega fusion; a variant is named by its letters at X, in order, B8GW30 (parent)
# chain: MESVVVGEPGMSEGRRGLGRGLSALLGEVDAAPAQAPGEQLGGSREAPIEILQRNPDQPRRTFREEDLEDLSNSIREKGVLQPILVRPSPDTAGEYQIVAGERAWRAAQRAGLKTVPIMVRELDDLAVLEIGIIENVQRADLNVLEEALSYKVLMEKFERTQENIAQTIGKSXSHVANXMRLLXLPDEVQSYLVSGELTAXHARAIAAAADPVALAKQIIEGGLSVRETEALARKAPNLSAGKSKGGRPPRVKDTDTQALESDLSSVLGLDVSIDHRGSTGTLTITYATLEQLDDLCNRLTRGI
# Variants of: B1
# Test: one-hybrid fitness for binding parS DNA (scaled: cognate 1, non-cognate 0); higher = stronger binding
# Conditions: with parS DNA site
# How it was run: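 In E. coli USO, a HIS3 reporter with its site placed 19 bp from the promoter was used to select Caulobacter ParB variants randomised at four specificity codons. Growth lasted 48 hours at 37°C on histidine-free M9 containing 0.1 mM IPTG and 5 mM 3-AT. Fitness was taken as the log change in variant-to-wild-type read ratio from Illumina sequencing of pre- and post-selection plasmids, rescaled between the non-cognate and cognate sites.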
row,Variant,one-hybrid fitness for binding parS DNA
1,KANM,≤ 0.2
2,NRAG,≤ 0.2
3,PIVT,≤ 0.2
4,QDIR,≤ 0.2
5,IPSC,≤ 0.2
6,PVWG,≤ 0.2
7,CTRC,≤ 0.2
8,QFWR,≤ 0.2
9,VWSI,≤ 0.2
10,QVFN,≤ 0.2
11,RFDF,≤ 0.2
12,RFNE,≤ 0.2
13,RFNC,0.94
14,AFNC,≤ 0.2
15,NFDC,≤ 0.2
16,RFDC,0.793
17,PPHC,≤ 0.2
18,DNGY,≤ 0.2
19,RILR,≤ 0.2
20,RINM,0.381
21,RILM,0.333
22,RINC,0.955
23,RIYR,≤ 0.2
24,RIHK,≤ 0.2

row,Variant,one-hybrid fitness for binding parS DNA
1,RIYQ,≤ 0.2
2,RINF,0.201
3,RIYC,0.964
4,RIHC,0.977
5,RIHQ,≤ 0.2
6,RILC,0.97
7,RNGM,≤ 0.2
8,LKKY,≤ 0.2
9,QVQI,≤ 0.2
10,YEHV,≤ 0.2
11,QGHV,≤ 0.2
12,HFFL,≤ 0.2
13,LRSA,≤ 0.2
14,AADE,≤ 0.2
15,CFNA,≤ 0.2
16,WWKS,≤ 0.2
17,ECSL,≤ 0.2
18,PWPM,≤ 0.2
19,PHSN,≤ 0.2
20,LVPK,≤ 0.2
21,MIPM,≤ 0.2
22,QNKH,≤ 0.2
23,NKQR,≤ 0.2
24,RISC,0.969

row,Variant,one-hybrid fitness for binding parS DNA
1,RIRC,0.847
2,RISH,0.259
3,RICF,0.282
4,RIRQ,≤ 0.2
5,RICC,0.92
6,RIDC,0.866
7,RISP,0.209
8,RICP,≤ 0.2
9,RIDQ,≤ 0.2
10,RIRF,0.247
11,RIDK,≤ 0.2
12,QALV,≤ 0.2
13,MYER,≤ 0.2
14,ARTT,≤ 0.2
15,ANKV,≤ 0.2
16,AYCY,≤ 0.2
17,ALWS,≤ 0.2
18,ECMV,≤ 0.2
19,RYVQ,≤ 0.2
20,RYVF,≤ 0.2
21,RYVC,0.907
22,RYKM,0.369
23,RYKC,0.752
24,RYKR,≤ 0.2

row,Variant,one-hybrid fitness for binding parS DNA
1,TTLV,≤ 0.2
2,RFFT,0.582
3,RFFF,≤ 0.2
4,DFAT,≤ 0.2
5,RFFM,≤ 0.2
6,RFAT,0.79
7,NFAT,≤ 0.2
8,QAHK,≤ 0.2
9,TRYI,≤ 0.2
10,RYKY,0.514
11,RYKD,≤ 0.2
12,RYKS,0.793
13,RYVY,0.357
14,RYYY,0.462
15,RYKP,≤ 0.2
16,RYVN,0.364
17,RYVS,0.976
18,RYVH,0.253
19,TITP,≤ 0.2
20,LFYR,≤ 0.2
21,HYYD,≤ 0.2
22,DGDR,≤ 0.2
23,RINR,≤ 0.2
24,RIDN,0.388

row,Variant,one-hybrid fitness for binding parS DNA
1,RIDG,0.831
2,RINE,≤ 0.2
3,RING,1.03
4,RIDP,≤ 0.2
5,QLMK,≤ 0.2
6,SRNE,≤ 0.2
7,GGVR,≤ 0.2
8,RMWS,1.05
9,RCWS,1.09
10,RMWP,≤ 0.2
11,RCWN,0.401
12,RSWD,≤ 0.2
13,RMWD,≤ 0.2
14,RSWS,0.989
15,RSWP,≤ 0.2
16,RPWS,≤ 0.2
17,PQAF,≤ 0.2
18,RMKV,≤ 0.2
19,CHNG,≤ 0.2
20,TAAQ,≤ 0.2
21,SDSD,≤ 0.2
22,GVLC,≤ 0.2
23,RKVA,0.527
24,RKKA,0.846

row,Variant,one-hybrid fitness for binding parS DNA
1,TGNL,≤ 0.2
2,DKAR,≤ 0.2
3,AWNT,≤ 0.2
4,KHTD,≤ 0.2
5,YNPS,≤ 0.2
6,QHAY,≤ 0.2
7,RQLF,0.241
8,RTAG,1
9,RTAM,0.311
10,RTFK,≤ 0.2
11,RTAH,0.21
12,RTFG,1.01
13,RTFY,0.479
14,TEAR,≤ 0.2
15,CSDF,≤ 0.2
16,IWPL,≤ 0.2
17,CTLY,≤ 0.2
18,PPSK,≤ 0.2
19,YQCG,≤ 0.2
20,CLKA,≤ 0.2
21,RLVA,0.567
22,ALKA,≤ 0.2
23,RLKA,0.796
24,DLVA,≤ 0.2

row,Variant,one-hybrid fitness for binding parS DNA
1,NLVA,≤ 0.2
2,LHAG,≤ 0.2
3,QGGK,≤ 0.2
4,TMSY,≤ 0.2
5,QLMM,≤ 0.2
6,SQKG,≤ 0.2
7,REVC,≤ 0.2
8,RSVD,≤ 0.2
9,RSVC,0.775
10,RSVH,≤ 0.2
11,RPVC,≤ 0.2
12,RCVC,0.965
13,AWDA,≤ 0.2
14,HGSI,≤ 0.2
15,DKKR,≤ 0.2
16,SPNA,≤ 0.2
17,LWAR,≤ 0.2
18,VAPG,≤ 0.2
19,RNFY,≤ 0.2
20,RNAY,0.359
21,RNAG,0.853
22,RNFR,≤ 0.2
23,RNFG,0.662
24,RNAR,≤ 0.2

row,Variant,one-hybrid fitness for binding parS DNA
1,NIRE,≤ 0.2
2,HAKP,≤ 0.2
3,CTSH,≤ 0.2
4,HSAT,≤ 0.2
5,REAF,≤ 0.2
6,LGNC,≤ 0.2
7,RMKP,≤ 0.2
8,RMVL,≤ 0.2
9,RMVK,≤ 0.2
10,RMKR,≤ 0.2
11,RMVG,0.971
12,RMKG,0.929
13,FQCR,≤ 0.2
14,TNCV,≤ 0.2
15,IAED,≤ 0.2
16,TLGD,≤ 0.2
17,IMTY,≤ 0.2
18,HASR,≤ 0.2
19,WPLT,≤ 0.2
20,RVGW,0.209
21,RLSP,≤ 0.2
22,RLCY,0.485
23,RLCR,≤ 0.2
24,RLHN,0.442

row,Variant,one-hybrid fitness for binding parS DNA
1,RLLY,0.505
2,RLHD,≤ 0.2
3,RLLC,1
4,RLSC,0.98
5,RLSH,0.266
6,RLCC,0.995
7,RLHC,0.973
8,RLLK,≤ 0.2
9,QRLD,≤ 0.2
10,GQHW,≤ 0.2
11,KKGT,≤ 0.2
12,PNTI,≤ 0.2
13,NASI,≤ 0.2
14,HCLN,≤ 0.2
15,TCIV,≤ 0.2
16,HMWR,≤ 0.2
17,YTVS,≤ 0.2
18,RLYC,1.01
19,RLRQ,≤ 0.2
20,RLRC,0.846
21,RLYK,≤ 0.2
22,RLRN,0.432
23,RLYR,0.23
24,WPPM,≤ 0.2

row,Variant,one-hybrid fitness for binding parS DNA
1,YLAL,≤ 0.2
2,RVRK,≤ 0.2
3,RVSF,0.224
4,RVSK,≤ 0.2
5,RVRT,0.825
6,RVST,0.92
7,RVHD,≤ 0.2
8,RVYT,0.93
9,RVHT,0.927
10,RVRQ,≤ 0.2
11,RVYK,≤ 0.2
12,RVYF,0.25
13,RVHP,≤ 0.2
14,GPPY,≤ 0.2
15,YVGI,≤ 0.2
16,QTHG,≤ 0.2
17,FAKY,≤ 0.2
18,LKTR,≤ 0.2
19,PGLR,≤ 0.2
20,RVDD,≤ 0.2
21,RVWR,≤ 0.2
22,RVQP,≤ 0.2
23,RVDH,≤ 0.2
24,RVLQ,≤ 0.2

row,Variant,one-hybrid fitness for binding parS DNA
1,RVWF,0.25
2,RVWT,0.886
3,RVLM,0.309
4,RVDT,0.741
5,RVLT,0.92
6,RVQT,0.913
7,RVQN,0.417
8,PFSC,≤ 0.2
9,GKMI,≤ 0.2
10,LFDL,≤ 0.2
11,TQEV,≤ 0.2
12,RKRY,0.422
13,FSIS,≤ 0.2
14,RVNH,≤ 0.2
15,RVGN,0.451
16,RVCY,0.462
17,RVGT,0.924
18,RVNP,≤ 0.2
19,RVCM,0.382
20,RVGD,≤ 0.2
21,RVCT,0.926
22,RVNT,0.899
23,PRGK,≤ 0.2
24,VWDG,≤ 0.2

row,Variant,one-hybrid fitness for binding parS DNA
1,IEKT,≤ 0.2
2,VALY,≤ 0.2
3,GQET,≤ 0.2
4,SLYK,≤ 0.2
5,GKPL,≤ 0.2
6,RRET,0.674
7,RAEI,≤ 0.2
8,RAET,0.68
9,RAEK,≤ 0.2
10,RCET,0.758
11,RHET,0.734
12,RHEK,≤ 0.2
13,RHEM,0.214
14,RPET,≤ 0.2
15,RDET,≤ 0.2
16,EKRG,≤ 0.2
17,SQQG,≤ 0.2
18,TPYC,≤ 0.2
19,VTLR,≤ 0.2
20,QKRV,≤ 0.2
21,QSKN,≤ 0.2
22,QNAM,≤ 0.2
23,EGGH,≤ 0.2
24,VPIN,≤ 0.2

row,Variant,one-hybrid fitness for binding parS DNA
1,DWQR,≤ 0.2
2,RIEF,≤ 0.2
3,RSET,0.653
4,REET,≤ 0.2
5,RMEM,0.309
6,PFET,≤ 0.2
7,EFET,≤ 0.2
8,RFET,0.655
9,RIET,0.709
10,RMEF,≤ 0.2
11,RMET,0.731
12,RIEK,≤ 0.2
13,RGET,0.308
14,PTPR,≤ 0.2
15,QSVP,≤ 0.2
16,AQRA,≤ 0.2
17,WPTL,≤ 0.2
18,GPKW,≤ 0.2
